# Reference: PubChem BioAssay
# “And” between values parts separate entries of the source, which are not always exact repeats. Equal values may be shown once. The source holds several records for some structures; these can differ, active in one and inactive in another. The source made the active and inactive calls. Unless noted, no stated cut-off is given here; in the data, active means inhibition above about 80%; inactive means the rest.
# Legend:
# [1] = viability loss with induced miR-34 in A549 – imaging, A549 dox-inducible miR-34, nuclei and caspase counts, primary screen (AID 1347080;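 active means compounds whose cell count with miR-34 switched on is under 0.7 times the count with it off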); details: A549 miR-34 inducible, Hoechst nuclei count, 48 h
# [2] = MELAS cybrid and Rieske KO viability enhancers – cell-based, MELAS cybrids, Rieske KO mouse fibroblasts, CellTiter-Glo, primary screen (AID 1508586;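 active means mean z-score across replicates of 1.96 or higher in either the MELAS or the Rieske mutant cell line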;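 further: z relative to plate mean and SD of compound and empty wells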); details: low glucose
# [3] = growth inhibition, single agent or in combination, cell-based, chromothripsis tumors, cisplatin or BGB combos (AID 1671449); details: LFS_MB_P medulloblastoma cells;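 further: cells exposed for 96 hours; 0% = vehicle DMSO and 100% = killing by high DMSO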
# [4] = growth inhibition, single agent and combos, cell-based, chromothripsis tumors, cisplatin or BGB combos (AID 1671450); details: HDN33 neuroblastoma cells, stronger effect = higher value;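 further: cells exposed to compound for four days; 0% = vehicle DMSO and 100% = cell killing by high DMSO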
# [5] = growth inhibition, single agents and combos, ICB984, cell-based, cisplatin or BGB combos, synergistic combos for chromothripsis tumors (AID 1671451; call rule not given here;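 further: cells exposed for 96 hours before readout; 0% = vehicle DMSO and 100% = killing by high DMSO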); details: ICB984 medulloblastoma cells, drug combinations, stronger effect = higher value
# [6] = growth inhibition, single agents and combos, LFS_MB_1R, cell-based, cisplatin or BGB combos, synergistic combos for chromothripsis tumors (AID 1671452); details: LFS_MB_1R medulloblastoma cells, stronger effect = higher value;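 further: cells exposed for 96 hours before readout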
# [7] = growth inhibition, single agents and combos, HTB85, cell-based, BGB or cisplatin IC20 combos, synergistic combos for chromothripsis tumors (AID 1671453); details: HTB85 osteosarcoma cells, drug combinations, stronger effect = higher value;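 further: cells exposed for 96 hours before readout; 0% = vehicle DMSO and 100% = high DMSO killing control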
# [8] = growth inhibition, single agents and combos, CRL2098, cell-based, BGB or cisplatin IC20 combos, synergistic combos for chromothripsis tumors (AID 1671454); details: CRL2098 osteosarcoma cells, drug combinations, stronger effect = higher value;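 further: cells exposed for 96 h before readout; 0% = vehicle DMSO and 100% = killing by high DMSO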
# [9] = growth inhibition, single agents and combos, HD-MB03, cell-based, BGB or cisplatin IC20 combos, synergistic combos for chromothripsis tumors (AID 1671455; in the data active means inhibition above about 83%;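 further: 0% = vehicle DMSO and 100% = high DMSO as cytotoxic control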); details: HD-MB03 medulloblastoma cells, stronger effect = higher value
# [10] = growth inhibition, single agents and combos, UWB1.289, cell-based, BGB or cisplatin combos, synergistic combos for chromothripsis tumors (AID 1671456); details: UWB1.289 ovarian carcinoma cells, stronger effect = higher value;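 further: cells exposed to compound for four days; 0% = vehicle DMSO and 100% = killing by high DMSO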
# [11] = growth inhibition, single agents and combos, LFS_MB_2R, cell-based, cisplatin combos, synergistic combos for chromothripsis tumors (AID 1671457); details: LFS_MB_2R medulloblastoma cells, stronger effect = higher value;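 further: cells exposed to compound for four days before readout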
# [12] = growth inhibition, MDA-MB-436, cell-based, BGB or cisplatin combos, synergistic combos for chromothripsis tumors (AID 1671458; call rule not given here;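 further: cells exposed for 96 hours; 0% = vehicle DMSO and 100% = killing by high DMSO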); details: MDA-MB-436 breast carcinoma growth inhibition, drug combinations, stronger effect = higher value
# [13] = UWB1.289_BRCA1 ovarian cancer growth, cell-based, BGB or cisplatin combinations (AID 1671459); details: UWB1.289 BRCA1 ovarian carcinoma, drug combinations, stronger effect = higher value
# [14] = drug combination toxicity in non-malignant astrocytes – cell-based, BGB or cisplatin IC20 combos, cytotoxicity control for chromothriptic childhood tumor combination screen (AID 1671460); details: Human astrocytes, viability inhibition, drug combinations, at 0.5 µM, stronger effect = higher value;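 further: cells exposed to compounds for 96 hours before viability readout; 0% = vehicle and 100% = killing control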
# [15] = BT084 cell growth, single and combined drugs, ICGC_MB145, cisplatin and BGB IC40 combos (AID 1671461); details: BT084 medulloblastoma cells, drug combinations, stronger effect = higher value;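 further: cells exposed to drugs for 96 hours; 0% = vehicle DMSO and 100% = high DMSO full killing control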
# [16] = RCMB18 cell growth, single agent and combined, cisplatin and BGB IC40 combos (AID 1671462); details: RCMB18 medulloblastoma cells, stronger effect = higher value;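 further: cells exposed to compound for four days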
# [17] = CRL1545 cell growth, single agent and combined, cisplatin and BGB IC20 combos (AID 1671464); details: CRL1545 osteosarcoma cells, stronger effect = higher value;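 further: cells exposed to compound for 96 hours before readout; 0% = vehicle DMSO and 100% = high DMSO killing control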
# [18] = compounds altering viability of human ES cells (AID 493140; call rule not given here;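 further: cells exposed to compounds for four days before counting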); details: human embryonic stem cell survival screen; stronger effect = higher value
# [19] = P. berghei load reduction in hepatocytes – cell-based, HepG2, luciferase luminescence, HepG2 viability, primary screen (AID 624349; in the data active means parasite load remaining mostly below about 12%, no sharp cut-off; inactive means mostly above about 10%;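 further: 100% = mean of DMSO negative control wells on the same plate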); details: P. berghei liver stage in HepG2, luciferase luminescence, concentration not given here; parasite load remaining: stronger effect = lower value; viability: measured here: HepG2 viability without parasites
# [20] = stronger effect = lower value, cell number ratio, induced over uninduced
# [21] = measured here: relative caspase fold change +Dox/-Dox
# [22] = measured here: total cells with miR-34 induction, stronger effect = lower value
# [23] = measured here: total cells without miR-34 induction
# [24] = MELAS cybrid survival, CellTiter-Glo 48 h, stronger effect = higher value
# [25] = Rieske KO mouse fibroblast survival, CellTiter-Glo 72 h
# [26] = measured here: combination with BGB IC40, at 0.05 µM
# [27] = measured here: with BGB IC20 combination, at 0.5 µM
# [28] = measured here: with cisplatin IC20 combination, at 0.5 µM
# [29] = measured here: combination with cisplatin, at 0.5 µM
# [30] = measured here: combination with cisplatin, at 5 µM
compound,measurement,setting,value
CC=C1NC(=O)C2CSSCCC=CC(CC(=O)NC(C(C)C)C(=O)N2)OC(=O)C(C(C)C)NC1=O (stereo unspecified),fold change,[1]; [20],0.776 (inactive)
same,fold change,[1]; [21],0.484
same,cell count,[1]; [22],596
same,cell count,[1]; [23],768
same,z-score,[2]; [24],0.102 (inactive)
same,z-score,[2]; [25],-3.68
same,inhibition,"[3]; at 0.5 µM, stronger effect = higher value",-10.7% (inactive) and 88% (active)
same,inhibition,"[3]; measured here: combination with BGB IC20, at 0.005 µM",24.5% and 60%
same,inhibition,"[3]; measured here: combination with BGB IC40, at 0.005 µM",2.54% and 37.2%
same,inhibition,[3]; [26],74.1% and 67.4%
same,inhibition,"[3]; measured here: combination with cisplatin, at 0.5 µM, stronger effect = higher value",10.9% and 123%
same,inhibition,"[3]; measured here: combination with cisplatin, at 5 µM, stronger effect = higher value",118% and 111%
same,inhibition,"[4]; BGB combo, at 5 µM",99.8% and 99.9%
same,inhibition,[4]; at 0.5 µM,99.7% (active) and 99.8% (active)
same,inhibition,"[4]; cisplatin combo, at 5 µM",99.8% and 99.9%
same,inhibition,[4]; [27],99.7% and 99.8%
same,inhibition,[4]; [28],99.8% and 99.9%
same,inhibition,"[4]; single agent, at 5 µM",99.9%
same,inhibition,"[5]; BGB IC20 combo, at 0.005 µM",90.4% and 84.4%
same,inhibition,"[5]; BGB IC40 combo, at 0.005 µM",97.9% and 97.5%
same,inhibition,"[5]; BGB IC40 combo, at 0.05 µM",97% and 97.5%
same,inhibition,[5]; at 0.5 µM,-17.2% (inactive) and 63.7% (inactive)
same,inhibition,"[5]; cisplatin combo, at 0.05 µM",96.8% and 97.9%
same,inhibition,"[5]; cisplatin combo, at 0.5 µM",-7.95% and 70.2%
same,inhibition,"[5]; cisplatin combo, at 5 µM",85.1% and 97.2%
same,inhibition,"[5]; measured here: 5 uM single agent, at 5 µM",81.2% and 80.4%
same,inhibition,[6]; at 0.5 µM,95.1% (active) and 99.5% (active)
same,inhibition,[6]; [26],91.6% and 93.4%
same,inhibition,[6]; [29],100% and 110%
same,inhibition,[6]; [30],98.8% and 99.1%
same,inhibition,[7]; at 0.5 µM,99.8% (active)
same,inhibition,"[7]; measured here: with BGB IC20, at 0.5 µM",99.8%
same,inhibition,"[7]; measured here: with BGB IC20, at 5 µM",99.9%
same,inhibition,"[7]; measured here: with cisplatin IC20, at 0.5 µM",99.9% and 99.8%
same,inhibition,"[7]; measured here: with cisplatin IC20, at 5 µM",99.9%
same,inhibition,"[7]; single agent, at 5 µM",99.9%
same,inhibition,[8]; at 0.5 µM,94.7% (active) and 97.3% (active)
same,inhibition,"[8]; measured here: combination with BGB at IC20, at 0.5 µM",91% and 95.3%
same,inhibition,"[8]; measured here: combination with cisplatin at IC20, at 0.5 µM",96.7% and 99.1%
same,inhibition,[9]; at 0.5 µM,99.8% (active) and 99.9% (active)
same,inhibition,"[9]; measured here: combo with BGB at IC20, at 0.5 µM",99.8%
same,inhibition,"[9]; measured here: combo with cisplatin at IC20, at 0.5 µM",99.8% and 100%
same,inhibition,[10]; at 0.5 µM,97.4% (active) and 98.3% (active)
same,inhibition,"[10]; measured here: inhibition with BGB combination, at 0.05 µM",65.5% and 83.9%
same,inhibition,"[10]; measured here: inhibition with cisplatin combination, at 0.05 µM",79.2% and 89.7%
same,inhibition,[11]; at 0.5 µM,88.5% (active) and 90.2% (active)
same,inhibition,[11]; [29],99.4% and 104%
same,inhibition,[11]; [30],102% and 106%
same,inhibition,[12]; at 0.5 µM,71.3% (inactive) and 68.4% (inactive)
same,inhibition,"[12]; measured here: BGB combination, at 0.5 µM",57.2% and 55.5%
same,inhibition,"[12]; measured here: BGB combination, at 5 µM",70.4% and 77.6%
same,inhibition,"[12]; measured here: cisplatin combination, at 0.5 µM",73.2% and 67.4%
same,inhibition,"[12]; measured here: cisplatin combination, at 5 µM",84.8% and 85.1%
same,inhibition,"[13]; BGB combination, concentration series, at 5 µM",118% and 126%
same,inhibition,[13]; at 0.5 µM,106% (active) and 109% (active)
same,inhibition,"[13]; cisplatin combination, concentration series, at 5 µM",131% and 130%
same,inhibition,[14],102% (active) and 101% (active)
same,inhibition,[14]; measured here: combo with BGB IC20,105% and 103%
same,inhibition,[14]; measured here: combo with cisplatin IC20,101%
same,inhibition,[15]; at 0.5 µM,93.8% (active) and 102% (active)
same,inhibition,"[15]; cisplatin combination, at 0.5 µM",102% and 101%
same,inhibition,"[15]; cisplatin combination, at 5 µM",106%
same,inhibition,"[15]; measured here: BGB IC40 combination 0.05 uM, at 0.05 µM",99.6% and 96.6%
same,inhibition,"[15]; single agent, at 5 µM",106% and 108%
same,inhibition,[16]; at 0.5 µM,90.4% (active) and 89.4% (active)
same,inhibition,"[16]; cisplatin combo, at 5 µM",96% and 97.2%
same,inhibition,"[16]; measured here: BGB IC40 combination, at 0.05 µM",78.9% and 79.8%
same,inhibition,[16]; [29],92.6% and 90.7%
same,inhibition,"[16]; single agent, at 5 µM",96.6% and 90.8%
same,inhibition,[17]; at 0.5 µM,96% (active) and 96.3% (active)
same,inhibition,[17]; [27],97% and 96.3%
same,inhibition,[17]; [28],95.4% and 96.2%
same,inhibition,"[17]; single agent, at 0.05 µM",89.7% and 93.3%
same,inhibition,"[17]; single agent, at 5 µM",97.8% and 96.3%
O=C(O)C(O)C(O)C(O)C(O)C(=O)O (stereo unspecified) (tested in a mixture with another compound),survival,[18],5.33 (inactive)
same,parasite load remaining,[19],114% (inactive)
same,viability,[19],71.7%
same,fold change,[1]; [20],0.895 (inactive)
same,fold change,[1]; [21],0.792
same,cell count,[1]; [22],8860
same,cell count,[1]; [23],9910
same,z-score,[2]; [24],-1.4 (inactive)
same,z-score,[2]; [25],-0.918
CNCCC=C1c2ccccc2C=Cc2ccccc21,survival,[18],0.833 (inactive)
same,parasite load remaining,[19],45.3% (inactive) and 67.3% (inactive)
same,viability,[19],45.5% and 71.9%
same,fold change,[1]; [20],0.862 (inactive)
same,fold change,[1]; [21],1.27
same,cell count,[1]; [22],6810
same,cell count,[1]; [23],7910
same,z-score,[2]; [24],0.194 (inactive)
same,z-score,[2]; [25],0.365
CC(C)(C)NCC(O)COc1ccccc1C1CCCC1 (stereo unspecified),survival,[18],4.5 (inactive)
same,parasite load remaining,[19],64.8% (inactive)
same,viability,[19],78.7%
same,fold change,[1]; [20],0.898 (inactive)
same,fold change,[1]; [21],0.683
same,cell count,[1]; [22],7970
same,cell count,[1]; [23],8880
same,z-score,[2]; [24],-0.603 (inactive)
same,z-score,[2]; [25],-0.983
